Where “and” joins values, the source holds several entries; their conditions need not be identical. Identical values can stand only once. For some assays here: Entries with a potency or affinity are not part of this list. Some compounds were tested as several samples or in several runs, with calls that do not always agree. Calls of active or inactive are those of the source. Unless noted, no rule for the calls is given here.

Experiment [1] in a line: antimalarial activity against Dd2 strain (AID 2302;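 active = growth inhibition above 50% at the single 2 µM test dose, taken to imply half-maximal potency below 2 µM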;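 also: 0% = DMSO untreated growth and 100% = chloroquine plus artemisinin killed control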). The conditions noted are these: P. falciparum Dd2 in RBCs, LDH growth readout, 72 h; at 2 µM; stronger effect = higher value.
A short description of experiment [2]: human hepatoma cell viability loss – ATP luminescence, cytotoxicity control for P. falciparum antimalarial project, primary screen (AID 2303;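 active = inhibition above 50%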;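 also: 0% = DMSO wells and 100% = digitonin-killed cells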). The conditions noted are these: HepG2 viability, 24-48 h, at 10 µM, stronger effect = higher value.
The target in experiment [3] is L-lactate dehydrogenase (Plasmodium falciparum (isolate CDC / Honduras)) (UniProt Q27743). As to the kind of experiment: PfLDH activity inhibition – cell lysate, 3D7 strain, counter-screen for P. falciparum growth inhibition project (AID 2304).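 Also: 0% = vehicle and 100% = reference inhibitor.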 The conditions noted are these: P. falciparum 3D7 crude extract, LDH APAD/NBT absorbance; at 2 µM; stronger effect = higher value. A general note: The purpose of a counterscreen is to sort out artefacts and off-target activity.
Chain of L-lactate dehydrogenase (Plasmodium falciparum (isolate CDC / Honduras)) (Q27743 whole entry, looked up): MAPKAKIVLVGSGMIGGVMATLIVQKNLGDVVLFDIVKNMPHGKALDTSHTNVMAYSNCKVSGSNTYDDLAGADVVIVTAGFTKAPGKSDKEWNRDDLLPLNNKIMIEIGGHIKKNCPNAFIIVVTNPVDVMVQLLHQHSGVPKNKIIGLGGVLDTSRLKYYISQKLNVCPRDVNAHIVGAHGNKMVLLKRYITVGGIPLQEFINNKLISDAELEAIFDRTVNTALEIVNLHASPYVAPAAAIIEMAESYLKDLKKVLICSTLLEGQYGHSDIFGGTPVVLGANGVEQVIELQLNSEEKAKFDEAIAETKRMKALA

Experiment [4] is described as follows: inhibition of 3D7 malaria parasite growth – strain 3D7 (AID 2306).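 Also: 0% = DMSO wells and 100% = chloroquine plus artemisinin control wells.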 The conditions noted are these: P. falciparum 3D7 erythrocytic growth, LDH absorbance, 72 h; at 2 µM; stronger effect = higher value.
Experiment [5] has as its target Calcium-dependent protein kinase 1 (Plasmodium falciparum (isolate 3D7)) (UniProt P62344). Description: PfCDPK1 kinase inhibitors, biochemical, TCAMS library (AID 1159585; cut-off not given, nearly all actives have IC50 up to about 0.98 µM;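 also: inhibitors leave more ATP so luminescence rises with inhibition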). The conditions noted are these: recombinant PfCDPK1, Kinase-Glo ATP depletion luminescence. (In Kinase-Glo more light means more ATP remaining.)
Experiment [6] concerns the target Plasmodium falciparum protein kinase 6 (PK6, PF3D7_1337100) (UniProt Q8IDW1). Description: PfPK6 kinase inhibitors, biochemical, TCAMS library (AID 1159586). The conditions noted are these: recombinant PfPK6, Kinase-Glo ATP depletion luminescence.
In experiment [7] the target is Protein kinase 7 (PK7), Plasmodium falciparum 3D7 (PF3D7_0213400) (UniProt Q7YTF7). As to the kind of experiment: inhibition of Plasmodium PK7 catalytic activity – biochemical, TCAMS antimalarial set, Kinase-Glo luminescence (AID 1159587). The conditions noted are these: recombinant PfPK7, Kinase-Glo ATP depletion luminescence.
Chain of Protein kinase 7 (PK7), Plasmodium falciparum 3D7 (PF3D7_0213400) (Q7YTF7 1-343): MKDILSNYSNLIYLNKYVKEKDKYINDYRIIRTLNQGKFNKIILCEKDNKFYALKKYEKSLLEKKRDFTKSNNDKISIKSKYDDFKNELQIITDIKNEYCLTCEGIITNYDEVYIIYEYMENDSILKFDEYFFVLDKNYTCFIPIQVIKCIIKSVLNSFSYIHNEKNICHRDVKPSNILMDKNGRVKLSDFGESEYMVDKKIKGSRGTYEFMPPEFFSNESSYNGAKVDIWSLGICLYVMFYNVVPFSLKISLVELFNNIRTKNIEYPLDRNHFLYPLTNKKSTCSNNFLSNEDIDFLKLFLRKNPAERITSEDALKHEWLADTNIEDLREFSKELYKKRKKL
For experiment [8], the target named is Calcium-dependent protein kinase 4 (Plasmodium falciparum (isolate 3D7)) (UniProt Q8IBS5). As to the kind of experiment: PfCDPK4 kinase inhibitors, biochemical, TCAMS library (AID 1159588; cut-off not given, nearly all actives have IC50 up to about 0.91 µM). The conditions noted are these: recombinant PfCDPK4, Kinase-Glo ATP depletion luminescence.
Chain of Calcium-dependent protein kinase 4 (Plasmodium falciparum (isolate 3D7)) (Q8IBS5 whole entry, looked up): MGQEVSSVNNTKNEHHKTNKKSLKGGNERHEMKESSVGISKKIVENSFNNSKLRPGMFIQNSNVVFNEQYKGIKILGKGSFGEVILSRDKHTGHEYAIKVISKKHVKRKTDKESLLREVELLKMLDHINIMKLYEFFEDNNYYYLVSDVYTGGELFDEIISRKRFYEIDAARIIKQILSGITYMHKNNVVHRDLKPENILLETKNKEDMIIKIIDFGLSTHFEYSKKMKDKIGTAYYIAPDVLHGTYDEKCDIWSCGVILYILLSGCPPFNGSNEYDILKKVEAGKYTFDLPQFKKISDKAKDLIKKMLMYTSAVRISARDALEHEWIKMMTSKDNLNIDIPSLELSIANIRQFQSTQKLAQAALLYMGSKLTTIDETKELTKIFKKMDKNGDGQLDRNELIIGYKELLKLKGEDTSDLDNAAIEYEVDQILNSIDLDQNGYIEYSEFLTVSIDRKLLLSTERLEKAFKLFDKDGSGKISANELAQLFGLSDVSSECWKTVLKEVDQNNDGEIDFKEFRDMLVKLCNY

Chain of Calcium-dependent protein kinase 1 (Plasmodium falciparum (isolate 3D7)) (P62344 whole entry, looked up): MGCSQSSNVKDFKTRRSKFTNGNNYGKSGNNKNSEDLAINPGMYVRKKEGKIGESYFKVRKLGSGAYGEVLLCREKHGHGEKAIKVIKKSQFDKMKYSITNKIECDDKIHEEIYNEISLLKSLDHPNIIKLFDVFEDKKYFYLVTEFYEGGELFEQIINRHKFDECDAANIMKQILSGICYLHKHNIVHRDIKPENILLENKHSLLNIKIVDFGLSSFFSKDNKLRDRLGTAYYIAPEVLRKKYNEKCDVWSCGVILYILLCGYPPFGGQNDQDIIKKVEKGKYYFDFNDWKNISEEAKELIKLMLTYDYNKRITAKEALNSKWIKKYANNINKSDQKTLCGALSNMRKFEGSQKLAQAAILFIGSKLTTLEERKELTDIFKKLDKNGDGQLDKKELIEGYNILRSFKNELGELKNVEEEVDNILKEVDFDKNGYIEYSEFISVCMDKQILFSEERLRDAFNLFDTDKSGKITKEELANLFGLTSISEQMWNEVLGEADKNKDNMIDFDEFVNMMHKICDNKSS
Chain of Plasmodium falciparum protein kinase 6 (PK6, PF3D7_1337100) (Q8IDW1 1-305): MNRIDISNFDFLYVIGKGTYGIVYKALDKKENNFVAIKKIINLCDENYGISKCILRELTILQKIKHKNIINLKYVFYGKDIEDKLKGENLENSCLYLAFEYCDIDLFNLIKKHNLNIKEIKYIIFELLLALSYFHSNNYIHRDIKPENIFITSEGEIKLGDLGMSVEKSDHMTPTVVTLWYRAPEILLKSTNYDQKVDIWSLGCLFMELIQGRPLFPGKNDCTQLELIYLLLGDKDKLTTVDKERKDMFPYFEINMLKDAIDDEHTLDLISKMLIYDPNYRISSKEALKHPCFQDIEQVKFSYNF

On to `Cc1ccc(CC(C)NCC(O)c2cccc(C(F)(F)F)c2)c(C)c1` (stereo unspecified), for which the growth inhibition in experiment [1] and in experiment [4] was 99% (active) in each case. The inhibition was 3% (inactive) in experiment [2] and -1% (inactive) in experiment [3]. Besides, the result in experiment [5], in experiment [6], in experiment [7] and in experiment [8] was inactive.
In the case of `O=C(/C=C/c1ccc(Cl)c(Cl)c1)N1CCC(CN2CCC(c3c[nH]c4ccc(NS(=O)(=O)c5cccs5)cc34)CC2)CC1`, the growth inhibition in experiment [1] and in experiment [4] was 100% (active) in each case. The inhibition in experiment [2] is 17% (inactive); in experiment [3], -7% (inactive). Moreover, the result in experiment [5], in experiment [6], in experiment [7] and in experiment [8] was inactive.
Consider `C#CCN1CCC2=C(C1)c1c(O)cc(C(C)C(C)CCc3ccc(F)cc3)cc1OC2(C)C` (stereo unspecified), for which the growth inhibition in experiment [1] is 99% (active); in experiment [4] it was 100% (active). In addition, the values for the inhibition in experiment [2] and in experiment [3] were 10% (inactive) and 3% (inactive), respectively. For the same molecule, the outcome in experiment [5], in experiment [6], in experiment [7] and in experiment [8] was inactive.
As to `COc1coc(C(=O)NC2CCN(CC3(c4ccc(Cl)cc4)CCC3)CC2)c1OC`, the growth inhibition in experiment [1] and in experiment [4] was 96% (active) in each case. For the same molecule, the figures for the inhibition in experiment [2] and in experiment [3] were 2% (inactive) and -3% (inactive), respectively. Further, the result in experiment [5], in experiment [6], in experiment [7] and in experiment [8] was inactive.
`CS(=O)(=O)Nc1ccc2[nH]cc(C3CCN(CC4CCC(NC(=O)/C=C/c5ccc(Cl)c(Cl)c5)CC4)CC3)c2c1` (stereo unspecified): the values for the growth inhibition in experiment [1] and in experiment [4] were 86% (active) and 100% (active), respectively. Moreover, the values for the inhibition in experiment [2] and in experiment [3] were 22% (inactive) and -3% (inactive), respectively. Moreover, the outcome in experiment [5], in experiment [6], in experiment [7] and in experiment [8] was inactive.
As to `O=C(NC1CCC(CN2CCC(c3c[nH]c4ccccc34)CC2)CC1)NC12CC3CC(CC(C3)C1)C2` (stereo unspecified), the figures for the growth inhibition in experiment [1] and in experiment [4] were 46% (inactive) and 96% (active), respectively. For the same molecule, the inhibition in experiment [2] was 37% (inactive); in experiment [3] it was 7% (inactive). Also, the result in experiment [5], in experiment [6], in experiment [7] and in experiment [8] was inactive.
Take `O=C(NC1CCC(CN2CCC(c3c[nH]c4ccccc34)CC2)CC1)c1ccc(-c2cc(C(F)(F)F)ccc2Cl)o1` (stereo unspecified): the growth inhibition in experiment [1] is 34% (inactive); in experiment [4] it was 102% (active). Also, the values for the inhibition in experiment [2] and in experiment [3] were 5% (inactive) and 3% (inactive), respectively. Further, the result in experiment [5], in experiment [6], in experiment [7] and in experiment [8] was inactive.
Regarding `c1ccc2c(NCCCCCCCCCNc3c4ccccc4nc4ccccc34)c3ccccc3nc2c1`, the growth inhibition in experiment [1] was 95% (active); in experiment [4] it was 100% (active). Moreover, the inhibition is 99% (active) in experiment [2] and -6% (inactive) in experiment [3]. Moreover, the outcome in experiment [5], in experiment [6], in experiment [7] and in experiment [8] was inactive.
Consider `CC[C@H]1CN2CC[C@H]1C[C@@H]2[C@@H](OC(=O)c1ccc(Cl)cc1)c1ccnc2ccc(OC)cc12`, for which the results for the growth inhibition in experiment [1] and in experiment [4] were -3% (inactive) and 89% (active), respectively. The inhibition is -18% (inactive) in experiment [2] and -1% (inactive) in experiment [3]. In addition, the result in experiment [5], in experiment [6], in experiment [7] and in experiment [8] was inactive.
Consider `Cn1nc(-c2ccc(S(=O)(=O)N3CCC(CN4CCC(c5c[nH]c6ccccc56)CC4)CC3)s2)cc1C(F)(F)F`, for which the growth inhibition is 48% (inactive) in experiment [1] and 93% (active) in experiment [4]. The values for the inhibition in experiment [2] and in experiment [3] were 16% (inactive) and -6% (inactive), respectively. In addition, the result in experiment [5], in experiment [6], in experiment [7] and in experiment [8] was inactive.
Consider `Cc1[nH]c2ccccc2c1C1=CCN(CCCCC2(C)C(=O)Nc3cccc(F)c32)CC1` (stereo unspecified), for which the growth inhibition in experiment [1] is 90% (active); in experiment [4], 95% (active). In addition, the values for the inhibition in experiment [2] and in experiment [3] were 9% (inactive) and -4% (inactive), respectively. The outcome in experiment [5], in experiment [6], in experiment [7] and in experiment [8] was inactive.
Regarding `CN(C)c1cccc(NC(=O)N[C@H]2N=C(c3ccccc3)c3ccccc3N(CC(=O)N3CCCC3)C2=O)c1`, the growth inhibition in experiment [1] and in experiment [4] was 98% (active) in each case. The inhibition in experiment [2] is -5% (inactive); in experiment [3], -4% (inactive). The result in experiment [5], in experiment [6], in experiment [7] and in experiment [8] was inactive.
Consider `N#Cc1c(Cl)cccc1Oc1ccc(S(=O)(=O)NC2CCC(CN3CCC(c4c[nH]c5ccccc45)CC3)CC2)cc1` (stereo unspecified), for which the growth inhibition is 36% (inactive) and 16% (inactive) in experiment [1]; 101% (active) and 85% (active) in experiment [4]. In addition, the inhibition is 31% (inactive) and 29% (inactive) in experiment [2]; 3% (inactive) and -3% (inactive) in experiment [3]. Further, the result in experiment [5], in experiment [6], in experiment [7] and in experiment [8] was inactive.
For `COC(=O)/C=C/c1ccc(CC(C)NCC(O)c2cccc(Cl)c2)cc1` (stereo unspecified), the growth inhibition in experiment [1] was 73% (active); in experiment [4], 99% (active). Besides, the inhibition in experiment [2] was 2% (inactive); in experiment [3] it was 5% (inactive). The outcome in experiment [5], in experiment [6], in experiment [7] and in experiment [8] was inactive.
With `CC(C)CNCc1ccc(-c2ccc(CN(C(=O)Nc3ccccc3)C3CCN(Cc4ccccc4)CC3)cc2)cc1`, the growth inhibition in experiment [1] was 61% (active); in experiment [4] it was 101% (active). Also, the inhibition was 27% (inactive) in experiment [2] and -4% (inactive) in experiment [3]. For the same molecule, the result in experiment [5], in experiment [6], in experiment [7] and in experiment [8] was inactive.
In the case of `CC(Cc1ccc(SC(C)C)cc1)NCC(O)c1cccc(Cl)c1` (stereo unspecified), the growth inhibition in experiment [1] is 97% (active); in experiment [4], 99% (active). Also, the inhibition in experiment [2] was 5% (inactive); in experiment [3], -3% (inactive). Also, the outcome in experiment [5], in experiment [6], in experiment [7] and in experiment [8] was inactive.
With `CC[C@H]1CN2CC[C@H]1C[C@H]2[C@H](O)c1cc(-c2ccc(C)cc2)nc2ccc(OC)cc12`, the growth inhibition in experiment [1] and in experiment [4] was 99% (active) each time. Besides, the inhibition is 22% (inactive) in experiment [2] and 6% (inactive) in experiment [3]. The outcome in experiment [5], in experiment [6], in experiment [7] and in experiment [8] was inactive.
Take `CC(=O)C1(c2ccccc2)CCN(CCC2(c3ccc(Cl)c(Cl)c3)CN(C(=O)C3CCCCC3)CCO2)CC1` (stereo unspecified): the growth inhibition is 99% (active) in experiment [1] and 100% (active) in experiment [4]. Besides, the inhibition is 3% (inactive) in experiment [2] and -2% (inactive) in experiment [3]. For the same molecule, the result in experiment [5], in experiment [6], in experiment [7] and in experiment [8] was inactive.
Take `COC(=O)c1sccc1NC(=S)NC1CCC(CN2CCC(c3c[nH]c4ccccc34)CC2)CC1` (stereo unspecified): the growth inhibition in experiment [1] is 54% (active) and 49% (inactive); in experiment [4], 97% (active) and 100% (active). For the same molecule, the inhibition in experiment [2] was 25% (inactive) and 34% (inactive); in experiment [3], 0% (inactive) and -1% (inactive). For the same molecule, the outcome in experiment [5], in experiment [6], in experiment [7] and in experiment [8] was inactive.
Take `O=C(/C=C/c1ccc(Cl)c(Cl)c1)N1CCC(CN2CC[C@H](c3c[nH]c4ccccc34)[C@@H](O)C2)CC1`: the growth inhibition in experiment [1] was 14% (inactive); in experiment [4], 99% (active). Also, the inhibition was 37% (inactive) in experiment [2] and -7% (inactive) in experiment [3]. Besides, the result in experiment [5], in experiment [6], in experiment [7] and in experiment [8] was inactive.
As to `NC(=O)c1ccc2[nH]cc(C3CCN(CC4CCC(NC(=O)/C=C/c5ccc(Cl)c(Cl)c5)CC4)CC3)c2c1` (stereo unspecified), the growth inhibition in experiment [1] was 26% (inactive) and 32% (inactive); in experiment [4], 101% (active) and 100% (active). Further, the inhibition in experiment [2] was 11% (inactive) and -1% (inactive); in experiment [3], 5% (inactive) and -8% (inactive). Besides, the outcome in experiment [5], in experiment [6], in experiment [7] and in experiment [8] was inactive.
Take `CCN1CCC(N2CCC(n3c(C)nc4cc(C(F)(F)F)ccc43)CC2)CC1`: the growth inhibition was 16% (inactive) in experiment [1] and 93% (active) in experiment [4]. Further, the inhibition in experiment [2] is 6% (inactive); in experiment [3], 1% (inactive). In addition, the outcome in experiment [5], in experiment [6], in experiment [7] and in experiment [8] was inactive.

As a reminder, the inhibition is the relative decrease from the control value, in per cent.

These data come from PubChem BioAssay.
